Source: the supplement of paper PMC11732987, “Enantioselective OTUD7B fragment discovery through chemoproteomics screening and high-throughput optimisation” (Communications Chemistry, 2025)

Key:
Assay in all cases: log2 ratio of Biotin-Ahx-Ub-VS probe labelling (fragment/DMSO); higher = less target engagement (more negative = stronger competition), active = hit call of the paper (q ≤ 0.05, log2 ratio ≤ -1)
Settings in all cases: compound concentration: 200 uM; treatment time: 3 h
ALG13 = molecular target: T1, ALG13 (UniProt Q9NP73)
T1 sequence (whole entry): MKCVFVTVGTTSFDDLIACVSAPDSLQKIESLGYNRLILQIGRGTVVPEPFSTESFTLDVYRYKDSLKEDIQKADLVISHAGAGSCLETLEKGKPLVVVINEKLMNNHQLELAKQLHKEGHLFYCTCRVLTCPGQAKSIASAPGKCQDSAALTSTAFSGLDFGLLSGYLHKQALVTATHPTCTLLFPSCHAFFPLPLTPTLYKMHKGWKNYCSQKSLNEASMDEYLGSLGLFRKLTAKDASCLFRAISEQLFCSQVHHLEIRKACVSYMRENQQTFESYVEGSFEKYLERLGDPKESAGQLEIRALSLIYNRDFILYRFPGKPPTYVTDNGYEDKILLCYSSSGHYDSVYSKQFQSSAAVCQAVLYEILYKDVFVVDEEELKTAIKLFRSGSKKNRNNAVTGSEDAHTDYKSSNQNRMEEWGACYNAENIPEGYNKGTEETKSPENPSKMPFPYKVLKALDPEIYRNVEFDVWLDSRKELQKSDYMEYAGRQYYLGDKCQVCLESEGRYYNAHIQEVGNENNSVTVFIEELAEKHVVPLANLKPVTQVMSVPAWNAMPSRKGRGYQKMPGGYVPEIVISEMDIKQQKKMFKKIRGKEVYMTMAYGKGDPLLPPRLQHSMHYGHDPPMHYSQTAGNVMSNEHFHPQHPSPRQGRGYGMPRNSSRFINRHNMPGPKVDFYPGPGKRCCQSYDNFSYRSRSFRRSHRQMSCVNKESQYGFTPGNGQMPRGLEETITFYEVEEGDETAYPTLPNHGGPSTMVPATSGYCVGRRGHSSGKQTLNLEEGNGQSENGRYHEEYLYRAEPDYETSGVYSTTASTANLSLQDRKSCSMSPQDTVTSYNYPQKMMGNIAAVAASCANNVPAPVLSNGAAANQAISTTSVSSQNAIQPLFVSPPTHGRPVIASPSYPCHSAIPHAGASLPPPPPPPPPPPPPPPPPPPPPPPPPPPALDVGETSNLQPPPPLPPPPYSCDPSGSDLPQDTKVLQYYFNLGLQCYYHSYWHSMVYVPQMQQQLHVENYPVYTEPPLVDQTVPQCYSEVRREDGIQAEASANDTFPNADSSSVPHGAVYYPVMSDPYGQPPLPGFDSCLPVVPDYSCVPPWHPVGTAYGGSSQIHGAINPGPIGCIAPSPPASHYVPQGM
In short: (§1)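 Labelling with Biotin-Ahx-Ub-VS (0.5 µM final, 1 h) followed a 3 h triplicate treatment of HEK293T lysate (495 µg per sample, Tris/CHAPS/IGEPAL buffer with protease inhibitors) with fragment at 200 µM or vehicle. Labelled DUBs were NeutrAvidin-enriched, digested with LysC and trypsin, and run by diaPASEF LC-MS/MS. The values, average log2 fragment/vehicle ratios by unpaired t-test, come from global-median-normalised Spectronaut label-free quantities. Proteins with ≥2 unique peptides were used.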

ATXN3 = ATXN3 (UniProt P54252)
In short: as §1

BAP1 = molecular target: T2, BAP1 (UniProt Q92560)
T2 sequence (whole entry): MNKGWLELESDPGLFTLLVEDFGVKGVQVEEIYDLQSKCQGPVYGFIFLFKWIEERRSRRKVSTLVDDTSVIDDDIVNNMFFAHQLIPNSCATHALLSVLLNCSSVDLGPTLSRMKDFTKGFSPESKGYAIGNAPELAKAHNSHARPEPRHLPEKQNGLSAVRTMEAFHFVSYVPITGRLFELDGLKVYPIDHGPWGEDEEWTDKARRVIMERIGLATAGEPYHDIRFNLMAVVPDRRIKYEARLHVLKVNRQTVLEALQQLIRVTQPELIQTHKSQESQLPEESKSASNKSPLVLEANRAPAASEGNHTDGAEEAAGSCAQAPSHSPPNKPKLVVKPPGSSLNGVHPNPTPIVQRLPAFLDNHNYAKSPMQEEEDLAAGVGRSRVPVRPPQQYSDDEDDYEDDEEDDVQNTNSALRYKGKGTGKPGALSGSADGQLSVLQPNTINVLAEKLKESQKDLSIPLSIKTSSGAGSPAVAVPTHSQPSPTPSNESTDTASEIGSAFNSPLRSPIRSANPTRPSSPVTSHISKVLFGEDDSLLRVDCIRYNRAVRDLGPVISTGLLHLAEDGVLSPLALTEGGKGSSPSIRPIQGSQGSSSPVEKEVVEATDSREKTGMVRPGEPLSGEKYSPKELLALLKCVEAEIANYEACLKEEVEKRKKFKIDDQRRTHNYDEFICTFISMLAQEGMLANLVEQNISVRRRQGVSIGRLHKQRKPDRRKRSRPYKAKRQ
In short: as §1

EIF3F = EIF3F (UniProt O00303)
In short: as §1

EIF3H = EIF3H (UniProt O15372)
In short: as §1

FAM105A = molecular target: T3, FAM105A (UniProt Q9NUU6)
T3 sequence (whole entry): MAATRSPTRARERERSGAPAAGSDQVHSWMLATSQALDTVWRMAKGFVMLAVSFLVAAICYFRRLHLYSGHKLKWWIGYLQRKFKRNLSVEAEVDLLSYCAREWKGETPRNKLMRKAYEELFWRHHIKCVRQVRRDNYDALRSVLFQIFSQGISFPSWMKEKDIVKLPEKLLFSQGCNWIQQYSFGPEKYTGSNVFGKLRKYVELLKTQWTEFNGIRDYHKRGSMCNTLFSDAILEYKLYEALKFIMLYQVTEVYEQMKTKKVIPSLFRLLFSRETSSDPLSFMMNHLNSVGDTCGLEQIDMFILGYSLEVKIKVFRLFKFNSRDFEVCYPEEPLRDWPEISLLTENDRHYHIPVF
In short: as §1

OTUB1 = OTUB1 (UniProt Q96FW1)
In short: as §1

OTUD4 = molecular target: T4, OTUD4 (UniProt Q01804)
T4 sequence (whole entry): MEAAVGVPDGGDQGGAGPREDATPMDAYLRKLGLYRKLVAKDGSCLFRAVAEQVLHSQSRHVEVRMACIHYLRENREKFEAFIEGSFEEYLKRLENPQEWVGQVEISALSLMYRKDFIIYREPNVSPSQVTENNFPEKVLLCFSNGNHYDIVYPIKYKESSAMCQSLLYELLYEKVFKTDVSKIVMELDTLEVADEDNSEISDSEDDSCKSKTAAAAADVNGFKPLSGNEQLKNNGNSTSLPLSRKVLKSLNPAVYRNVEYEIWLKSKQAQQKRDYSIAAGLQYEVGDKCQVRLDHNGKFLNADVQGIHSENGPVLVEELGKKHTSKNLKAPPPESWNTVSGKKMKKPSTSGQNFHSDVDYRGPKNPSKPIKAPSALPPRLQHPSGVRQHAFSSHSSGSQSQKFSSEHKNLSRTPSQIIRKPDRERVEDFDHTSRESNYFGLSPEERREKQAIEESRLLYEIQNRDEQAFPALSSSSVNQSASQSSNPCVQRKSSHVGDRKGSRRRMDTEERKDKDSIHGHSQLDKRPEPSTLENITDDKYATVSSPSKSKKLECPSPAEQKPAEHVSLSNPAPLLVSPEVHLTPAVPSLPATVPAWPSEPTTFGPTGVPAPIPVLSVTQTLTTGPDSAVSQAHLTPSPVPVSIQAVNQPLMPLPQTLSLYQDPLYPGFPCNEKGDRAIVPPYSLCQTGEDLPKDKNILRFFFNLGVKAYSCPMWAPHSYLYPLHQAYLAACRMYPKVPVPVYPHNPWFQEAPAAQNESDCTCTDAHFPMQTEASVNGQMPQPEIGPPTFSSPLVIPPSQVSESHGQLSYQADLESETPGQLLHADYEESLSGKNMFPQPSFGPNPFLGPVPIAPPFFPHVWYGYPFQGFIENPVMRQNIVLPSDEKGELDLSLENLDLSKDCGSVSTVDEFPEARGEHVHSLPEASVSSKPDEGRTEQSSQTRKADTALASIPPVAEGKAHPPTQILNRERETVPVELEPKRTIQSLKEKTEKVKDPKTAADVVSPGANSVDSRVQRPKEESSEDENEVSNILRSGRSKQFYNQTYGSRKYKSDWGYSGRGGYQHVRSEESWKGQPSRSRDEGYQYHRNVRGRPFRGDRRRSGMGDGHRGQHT
In short: as §1

OTUD5 = molecular target: T5, OTUD5 (UniProt Q96G74)
T5 sequence (whole entry): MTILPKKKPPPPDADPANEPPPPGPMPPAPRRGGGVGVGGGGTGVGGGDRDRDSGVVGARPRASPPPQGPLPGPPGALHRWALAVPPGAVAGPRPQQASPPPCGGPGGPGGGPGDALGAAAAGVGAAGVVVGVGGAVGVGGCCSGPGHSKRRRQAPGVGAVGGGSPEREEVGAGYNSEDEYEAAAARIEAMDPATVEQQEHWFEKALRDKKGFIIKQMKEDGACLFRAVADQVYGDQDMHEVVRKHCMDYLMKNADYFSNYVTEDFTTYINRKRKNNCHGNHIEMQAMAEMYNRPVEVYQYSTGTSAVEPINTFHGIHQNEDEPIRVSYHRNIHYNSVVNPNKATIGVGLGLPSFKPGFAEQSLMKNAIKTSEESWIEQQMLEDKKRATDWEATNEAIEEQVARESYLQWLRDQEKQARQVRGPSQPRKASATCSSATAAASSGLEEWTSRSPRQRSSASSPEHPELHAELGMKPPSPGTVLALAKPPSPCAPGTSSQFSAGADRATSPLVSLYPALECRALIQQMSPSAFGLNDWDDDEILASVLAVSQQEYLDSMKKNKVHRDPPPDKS
In short: as §1

Measured: log2 ratio of Biotin-Ahx-Ub-VS probe labelling

EIF3H, sequence (O15372 whole entry): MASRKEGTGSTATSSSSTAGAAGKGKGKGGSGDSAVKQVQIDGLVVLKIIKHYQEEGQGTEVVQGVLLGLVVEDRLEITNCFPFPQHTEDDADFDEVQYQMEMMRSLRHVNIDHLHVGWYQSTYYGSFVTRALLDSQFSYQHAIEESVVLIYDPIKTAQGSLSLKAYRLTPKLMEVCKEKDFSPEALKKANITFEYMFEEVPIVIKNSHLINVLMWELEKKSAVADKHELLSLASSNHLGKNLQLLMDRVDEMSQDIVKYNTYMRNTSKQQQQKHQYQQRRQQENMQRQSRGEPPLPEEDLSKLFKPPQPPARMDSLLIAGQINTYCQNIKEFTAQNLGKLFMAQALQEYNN
OTUB1, sequence (Q96FW1 whole entry): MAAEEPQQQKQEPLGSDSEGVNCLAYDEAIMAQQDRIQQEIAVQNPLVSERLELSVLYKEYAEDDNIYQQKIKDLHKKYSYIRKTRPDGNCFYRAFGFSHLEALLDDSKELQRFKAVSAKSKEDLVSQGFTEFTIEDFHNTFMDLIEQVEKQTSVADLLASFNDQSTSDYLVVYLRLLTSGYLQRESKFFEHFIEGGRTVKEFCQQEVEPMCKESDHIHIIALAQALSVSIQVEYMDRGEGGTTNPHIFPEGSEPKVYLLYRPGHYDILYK
ATXN3, sequence (P54252 whole entry): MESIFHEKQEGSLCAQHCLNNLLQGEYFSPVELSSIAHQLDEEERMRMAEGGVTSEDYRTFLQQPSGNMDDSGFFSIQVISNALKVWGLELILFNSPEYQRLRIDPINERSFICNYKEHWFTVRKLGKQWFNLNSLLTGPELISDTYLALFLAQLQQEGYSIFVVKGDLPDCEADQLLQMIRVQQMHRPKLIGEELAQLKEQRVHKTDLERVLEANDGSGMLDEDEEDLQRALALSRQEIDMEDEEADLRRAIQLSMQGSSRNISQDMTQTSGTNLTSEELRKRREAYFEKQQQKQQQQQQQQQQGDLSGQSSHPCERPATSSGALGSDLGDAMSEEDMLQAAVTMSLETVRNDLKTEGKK
EIF3F, sequence (O00303 whole entry): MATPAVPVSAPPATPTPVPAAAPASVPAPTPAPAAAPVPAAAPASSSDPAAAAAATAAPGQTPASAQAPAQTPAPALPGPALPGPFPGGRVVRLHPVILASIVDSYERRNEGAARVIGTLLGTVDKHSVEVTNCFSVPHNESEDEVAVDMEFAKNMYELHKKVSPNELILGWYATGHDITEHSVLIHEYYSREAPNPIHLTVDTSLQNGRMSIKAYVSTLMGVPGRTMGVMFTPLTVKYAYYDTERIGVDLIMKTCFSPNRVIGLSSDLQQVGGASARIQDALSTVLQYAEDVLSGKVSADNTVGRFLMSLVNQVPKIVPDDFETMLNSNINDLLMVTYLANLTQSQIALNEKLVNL

COCC1C=CCCN1C(=O)CCl (centres undefined)
inactive: ALG13 0.0362 | ATXN3 -0.232 | BAP1 -0.527 | EIF3F -0.011 | EIF3H 0.276 | FAM105A 0.371 | OTUB1 0.0515 | OTUD4 -0.452 | OTUD5 -0.298
